# Assay results taken from publication PMC5540273 (PLoS ONE, 2017).
# Like-named read-outs stand apart in the source and are kept apart here.
# Key:
# GRK2 = system: T1, GRK2; conditions: concentration: 1 μM, replicates: in singlicate; n = 1
# T1 construct: gene ADRBK1
# GRK3 = system: T2, GRK3; conditions: concentration: 1 μM, replicates: in singlicate; n = 1
# T2 construct: gene ADRBK2
# GRK4 = conditions: concentration: 1 μM, replicates: in singlicate; n = 1
# GRK7 = conditions: concentration: 1 μM, replicates: in singlicate; n = 1
# GSK3A = conditions: concentration: 1 μM, replicates: in singlicate; n = 1
# GSK3B = conditions: n = 1
# HASPIN = system: T3, HASPIN; conditions: concentration: 1 μM, replicates: in singlicate; n = 1
# T3 construct: gene GSG2
# HCK = conditions: concentration: 1 μM, replicates: in singlicate; n = 1
# HIPK1 = conditions: concentration: 1 μM, replicates: in singlicate; n = 1
# HIPK2 = conditions: concentration: 1 μM, replicates: in singlicate; n = 1
# [1] = concentration: 1 μM, replicates: in singlicate
# 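Also: KINOMEscan kinase panel screen.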
SMILES,%Inh (GRK2) [%],%Inh (GRK3) [%],%Inh (GRK4) [%],%Inh (GRK7) [%],%Inh (GSK3A) [%],%Inh (GSK3B; 1 µM) [%],%Inh (HASPIN) [%],%Inh (HCK) [%],%Inh (HIPK1) [%],%Inh (HIPK2) [%],%Inh (GSK3B; [1]) [%]
Fc1cccc(CSc2nnc(-c3ccc4c(c3)CCO4)o2)c1,35,10,0,19,64,37,20,1,18,30,–
OCCCNc1nccc(-c2c(-c3cccc(C(F)(F)F)c3)nn3cc(C(F)(F)F)ccc23)n1 [GW630813],0,37,0,0,0,–,21,0,0,0,2
O=C1NC(=O)C(c2ccccc2)=C1Nc1cccc(O)c1 [SB-390534],0,0,3,0,30,20,6,6,8,18,–
CCc1nc(-c2cccc(C)c2)c(-c2ccncc2)s1,0,0,0,0,27,–,0,21,30,0,0
